IkB signaling – IkB Signaling. ABC-DLBCL IkBa-CBG/CBR dual luciferase ratio, 4 h; response scale: scaled: untreated 0%, proteasome inhibitor 100%. actives 0.04% (n = 110,000). AID 445, 2006. Potency, µM (doses to about 57.1 µM), without a hit: at the top dose IkBa stabilization activation; active means well fitted curve in the direction sought with a large enough effect in the signal ratio, not every such curve was filed as active; inconclusive means small, poorly fitted or top-dose-only effect, or a change in a side signal; the % refers to the signal ratio;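 further: the direction sought is a rising ratio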
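Curves were fitted separately to fusion (green), unfused (red) and ratio luminescence, then classed by r2, magnitude and activity. Cells: OCI-Ly3, 4 h compound plus doxycycline at 37C; 10 uM MG-132 defined full response.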
TSHR agonist – qHTS Assay for Agonists of the Thyroid Stimulating Hormone Receptor; Thyrotropin receptor (Homo sapiens), P16473; HEK293-CNG-TSHR cells (CNG channel as cAMP sensor), membrane potential dye, cAMP; Potency, µM (highest dose often 57.1 µM), for inactives: at the highest dose activation, hits mostly activators; actives 0.48% (n = 73,000); AID 926, 2007; active means well fitted activation curve with a large enough effect in the main read-out, with a control signal flat, not every such curve was filed as active; inconclusive means small, poorly fitted or top-dose-only effect, or a change in a side signal; inactive means no such curve, though single readings can be large or run the other way; % of control where 0% means no effect;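 further: the control signal comes from parental cells without the receptor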
Target sequence (P16473 whole entry, looked up): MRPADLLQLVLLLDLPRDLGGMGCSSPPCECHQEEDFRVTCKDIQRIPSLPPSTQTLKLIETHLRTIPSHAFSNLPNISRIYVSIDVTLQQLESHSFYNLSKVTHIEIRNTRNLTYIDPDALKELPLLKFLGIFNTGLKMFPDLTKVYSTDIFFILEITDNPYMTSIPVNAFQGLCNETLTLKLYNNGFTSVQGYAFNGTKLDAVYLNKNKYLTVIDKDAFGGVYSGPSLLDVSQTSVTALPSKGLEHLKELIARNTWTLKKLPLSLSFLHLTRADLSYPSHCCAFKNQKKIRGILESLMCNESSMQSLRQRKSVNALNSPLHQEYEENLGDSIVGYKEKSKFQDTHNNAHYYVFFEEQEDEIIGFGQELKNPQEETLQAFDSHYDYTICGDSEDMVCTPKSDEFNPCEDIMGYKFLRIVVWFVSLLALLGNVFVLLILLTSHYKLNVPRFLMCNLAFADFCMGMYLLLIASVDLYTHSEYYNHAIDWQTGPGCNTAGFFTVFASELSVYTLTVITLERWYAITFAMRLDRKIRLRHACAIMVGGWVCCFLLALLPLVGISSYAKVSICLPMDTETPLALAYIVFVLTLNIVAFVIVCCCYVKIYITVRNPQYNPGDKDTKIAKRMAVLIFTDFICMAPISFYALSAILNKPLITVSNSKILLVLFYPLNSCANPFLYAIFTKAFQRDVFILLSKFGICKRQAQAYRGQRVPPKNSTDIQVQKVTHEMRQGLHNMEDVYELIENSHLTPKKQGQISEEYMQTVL
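HEK 293 cells stably expressing TSHR and a cAMP-gated CNG channel; parental CNG-only cells as counterscreen. Cells preloaded 60 min with membrane potential dye plus 100 uM RO 20-1724, then compound 30 min; fluorescence read at 590 nm.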
HEK293 cAMP cs – qHTS Assay for Agonists of the Thyroid Stimulating Hormone Receptor: Activators of Intracellular cAMP Concentrations in Parental HEK 293; parental HEK293 CNG cAMP sensor, membrane potential fluorescence; Potency, µM (highest dose often 57.1 µM), for the others: at the highest dose activation, actives largely listed as activators; actives 2.5% (n = 73,000); active means well fitted activation curve with a large enough effect; inconclusive means small, poorly fitted or top-dose-only effect; inactive means no such curve, though single readings can be large or run the other way; further: % of control where 0% means no effect; nearly all actives have a fitted effect of over 55% in size
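Parental HEK 293 cells stably expressing a cAMP-gated CNG channel were loaded with membrane potential dye containing 100 uM RO 20-1724 for 60 min. Compound added for 30 min; depolarization read as fluorescence intensity at 590 nm.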
Hsp90 Hop PPI – qHTS Assay for Disrupters of an Hsp90 Co-Chaperone Interaction; Hsp90 C-terminal peptide / TPR2A (Hop) interaction, human; AlphaScreen TPR2A-His6 binding biotin-Hsp90 C-terminal peptide; Potency, µM (highest dose often 57 µM), inactives show top-dose activity change, negative = inhibition; actives 0.44% (n = 71,000); AID 595, 2007; active means well fitted curve in either direction with a large enough effect; inconclusive means small, poorly fitted or top-dose-only effect, or another doubt; further: on the % scale 0 is the no-effect control and ±100 the full control effect
CRE Fsk mod – Cell signaling CRE-BLA (Fsk stim); actives 2.5% (n = 71,000); CHO CRE-bla reporter (cAMP response element driving beta-lactamase), forskolin EC10, beta-lactamase ratio; Potency, µM (highest dose often 38.2 µM), inactives show at the highest dose activity change, negative = inhibition, usual class: activators; active means well fitted activation curve with a large enough effect in the signal ratio, with a control signal flat, not every such curve was filed as active; inconclusive means small, poorly fitted or top-dose-only effect, or effect the other way, or a change in a side signal; the % refers to the signal ratio; further: % of control where 0% means no effect
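Beta-lactamase reporter under a cAMP responsive element in CHO cells; compounds tested in titration series against EC10 NKH 477, 3 h at 37 °C. Read-out: CCF4 FRET ratio 460nm/530nm (excitation 405nm) giving %Activity, fitted to AC50.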
An asterisk follows results filed as active; u = inconclusive; x = not tested or not shown; [ ] = remark or other dose. Hits are enriched below; roughly 3.5% of the tested compounds scored in any of these assays. Potency means the concentration at half of the fitted maximal effect.

SMILES	IkB signaling	TSHR agonist	HEK293 cAMP cs	Hsp90 Hop PPI	CRE Fsk mod
CN(C)c1ccc(-c2ccc3ncnc(N(C)Cc4ccco4)c3c2)cc1	2%[11.4 µM]	u	u	6%	0.63µM*
CCOC(=O)c1c(-c2cccs2)csc1NC(=O)CN1CCOCC1	0%	u	u	1%	13µM*
COc1ccc(Oc2ncc3nc(-c4cccc(C#N)c4)c(=O)n(C)c3n2)cc1	3%[11.4 µM]	-1%	9%	0%	3%
Cc1noc(NS(=O)(=O)c2ccc(N3Cc4ccccc4C3=O)cc2)c1C	-1%	-5%	-6%	-1%	13µM*
COC(=O)c1ccccc1NC(=O)c1ccc(F)cc1	u	u	u	14%	u
CCNc1ncc2nc(CCc3ccccc3)c(=O)n(CCC#N)c2n1	-6%[11.4 µM]	u	u	-1%	5µM*
O=c1cc(CSc2nnc(-c3ccccc3)o2)c2ccccc2[nH]1	1%	-3%	4%	-1%	6%
Cn1nc(-c2ccc(Cl)cc2)c2cc(C(=O)NCCCN3CCCC3)sc21	16%	5%	7%	4%[2.3 µM]	u
CCCCN(CC)S(=O)(=O)c1cccc2cccnc12	0%	u	20µM*	16%	-3%
Cc1ccc(-c2nnc3n2N=C(c2ccccc2)CS3)cc1	2%	8%	-4%	0%	u
O=CNc1ncn[nH]1	2%[11.4 µM]	0%[11.4 µM]	0%[11.4 µM]	-1%[11 µM]	0%[7.6 µM]
Nc1ccc(-c2n[nH]c(=O)c3ccccc23)cc1N	u	8%	-3%	-14%	2.5µM*
c1cncc(CNc2nc(-c3cccnc3)nc3ccccc23)c1	-1%[11.4 µM]	25µM*	-5%	-5%	6.3µM*
COc1ccc(C(=O)N2CCC3(CC2)CN(c2ccc(-c4ccccc4)cc2)C3)cc1	13%[11.4 µM]	u	u	-2%	-11%
CCOC(=O)c1[nH]c2ccc(F)cc2c1NC(=O)c1cc(OC)c(OC)c(OC)c1	u	6%[11.4 µM]	-7%	0%	6.3µM*
Cc1cc(S(=O)(=O)NCc2ccco2)c(C)s1	-1%	18%[11.4 µM]	18%	-2%	1%
COc1ccc(-c2nc(C(N)=O)c3[nH]c(=O)n(-c4cccc(C)c4)c3n2)c(OC)c1	-4%	19%	9%	-6%	10µM*
Cn1c(=O)c(-c2cccc(Cl)c2)nc2cncnc21	0%[11.4 µM]	-21%	24%	-6%	13µM*
Cc1cc2c(c(N)n1)c(=O)oc1ccccc12	-2%	4%	3%	-4%	2.5µM*
CC(C)CC(c1nnnn1Cc1ccco1)N1CCN(c2cccc(Cl)c2)CC1 (stereo not drawn)	3%	u	10µM*	11%	-5%
Cn1c(O)c(N=N/C(=N/c2ccccn2)c2ccccn2)c2cc(Br)ccc21	x	u	-46%	x	x
CCOc1ccccc1NC(=O)CCSc1nc2n[nH]c(C)c2c(=N)n1-c1ccccc1Cl	2%	17%	11%	-1%	1.6µM*
COc1cccc(CN2C(=O)N(c3ccc(C)cc3)C(=O)C2CC(=O)Nc2cc(OC)cc(OC)c2)c1 (stereo not drawn)	0%	x	x	x	x
Nc1nonc1-c1nc2ccccc2n1Cc1ccc(Cl)cc1	2%	u	16µM*	4%	7%
Cc1cc(C)n(-c2nc(NCCO)c3c4c(sc3n2)CCCC4)n1	-2%	16%	17%	-6%	u
SMILES	IkB signaling	TSHR agonist	HEK293 cAMP cs	Hsp90 Hop PPI	CRE Fsk mod
COc1cccc(CN(C(=O)c2oc3ccc(Br)cc3c2C)C2CCS(=O)(=O)C2)c1 (stereo not drawn)	-2%	x	x	x	x
N#CC(=C(/N)Sc1ccccc1N)/C(C#N)=C(/N)Sc1ccccc1N	u	-21%	-19%	-22%	-7%
Cc1onc(-c2ccccc2Cl)c1C(=O)Nc1ccc(OCC(=O)N2CCOCC2)cc1	0%	u	4µM*	2%[11 µM]	u
COc1ccccc1-c1nc(N(C)Cc2ccco2)c2ccccc2n1	3%[11.4 µM]	u	25µM*	-5%	3%
c1ccc2nc3c(nc2c1)[nH]c1ccccc13	-4%	2%	6%	u	10µM*
C[C@H]1CCCC=CC2C[C@H](OC(=O)CN(C)C)C[C@@H]2[C@@H](O)/C=C\C(=O)O1 (stereo partly drawn)	1%[11.4 µM]	3%[11.4 µM]	5%[11.4 µM]	-3%[11 µM]	-7%[7.6 µM]
CCCC[C@H]1C[C@@H]1[C@@H]1N(P(=O)(c2ccccc2)c2ccccc2)C[C@@](O)(c2ccccc2)CC12CC2	x	1%	20%	-15%	9%
Cc1nn(-c2ccccc2)c2sc(-c3n[nH]c(=S)o3)cc12	u	27%	3%	u	5µM*
COCCn1c(=O)c(-c2ccccc2)nc2cnc(N(C)C)nc21	-2%[11.4 µM]	u	u	20%	u
COC(=O)c1cc(=O)[nH]c(=O)[nH]1	1%[11.4 µM]	0%[11.4 µM]	-5%[11.4 µM]	-5%[11 µM]	11%[7.6 µM]
CCCCNC(=O)c1cc2c(-c3ccc(Cl)cc3)nn(C)c2s1	1%	x	29%	-1%[2.3 µM]	14%
Cc1cc(NCCN2CCOCC2)n2nc(C)c(-c3ccc(Cl)cc3)c2n1	-1%	-11%[11.4 µM]	-20%	1%	1.3µM*
Cc1cccc2cc(C#N)c(SCC(=O)N3CCC(C)CC3)nc12	0%	u	25µM*	-1%	u
CCC(CC)C(=O)Nc1cccc(-c2nc3ccccc3s2)c1	-1%	x	x	x	x
Cc1nnc(SCC(=O)c2c(N)n(C)c(=O)n(C)c2=O)[nH]c1=O	0%	2%	13%	-1%	-10%
CCOC(=O)c1cnn(-c2nc(-c3ccccc3)nc3c2COC(C)(C)C3)c1N	-1%	25µM*	21%	-5%	8%
Cc1ccc(S(=O)(=O)c2c(N)n(/N=C/c3ccco3)c3nc4ccccc4nc23)cc1	-2%	23%	11%	-2%	u
NC1(C(=O)O)C[C@H](C(=O)O)[C@H](C(=O)O)C1 (stereo partly drawn)	0%	-1%	2%	-3%	-11%
COc1ccc(-n2c(=O)c(CCc3ccccc3)nc3cnc(N(C)C)nc32)cc1	3%[11.4 µM]	-2%	6%	-4%	11%
O=c1cc(CSc2nnc(COc3ccc(Cl)cc3)o2)c2ccccc2[nH]1	2%	u	25µM*	2%	u
O=C(c1cccs1)N(CC1CCCO1)c1nc(-c2ccccc2)cs1 (stereo not drawn)	3%	u	16µM*	u	-7%
CCOC(=O)c1c(NC(=O)CN2CCCCC2)sc2c1CCN(C(=O)OCC)C2	x	u	7.9µM*	x	x

Source: PubChem BioAssay (National Center for Advancing Translational Sciences (NCATS))
